Active and inactive are the calls of the source.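 The calls were made as follows, unless noted: active = compounds whose cell count with miR-34 switched on is under 0.7 times the count with it off; inactive = the rest.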

Assay [1] is described as follows: sensitizers of A549 cells to miR-34 induction, primary screen, imaging, A549 dox-inducible miR-34, nuclei and caspase counts (AID 1347080). Also: test concentration not given here. As to conditions: A549 miR-34 inducible, Hoechst nuclei count, 48 h.
Assay [2] can be described thus: survival rescue of mitochondrial mutant cells in low glucose, primary screen, MELAS cybrids, Rieske KO mouse fibroblasts, CellTiter-Glo (AID 1508586;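 active = mean z-score across replicates of 1.96 or higher in either the MELAS or the Rieske mutant cell line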;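 also: test concentration not given here; z relative to plate mean and SD of compound and empty wells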).
A short description of assay [3]: viability rescue of complex I mutant cybrids, primary screen, cell-based, galactose medium, ATP luminescence (AID 1645843;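 active = z-score of at least 1.8 in each of two replicates, scored against plate mean and spread of sample wells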;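 also: positive z means more ATP and so rescue of galactose-driven cybrid death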). The following applies: complex I mutant cybrid cells, 72 h, stronger effect = higher value.
Where [4] appears, read: stronger effect = lower value, cell number ratio, induced over uninduced.
Where [5] appears, read: measured here: relative caspase fold change +Dox/-Dox.
The mark [6] stands for this setting: measured here: total cells with miR-34 induction, stronger effect = lower value.
Where [7] appears, read: measured here: total cells without miR-34 induction.
The mark [8] stands for this setting: MELAS cybrid survival, CellTiter-Glo 48 h, stronger effect = higher value.
[9] abbreviates: Rieske KO mouse fibroblast survival, CellTiter-Glo 72 h.

With `O=C(O)c1cccc2c(-c3ccccc3)c(-c3ccccc3)[nH]c12`, the fold change in assay [1] (setting [4]) was 0.883 (inactive); in assay [1] (setting [5]), 1.11. Also, the results for the cell count in assay [1] (setting [6]) and in assay [1] (setting [7]) were 8700 and 9850, respectively. Besides, the z-score is -0.38 (inactive) in assay [2] (setting [8]), -0.101 in assay [2] (setting [9]) and 0.98 (inactive) in assay [3].
As for `CCCn1ncc(-c2ccnc(NCc3cc(CC)no3)n2)c1C`, the fold change is 0.843 (inactive) in assay [1] (setting [4]) and 1.57 in assay [1] (setting [5]). Besides, the cell count in assay [1] (setting [6]) turned out to be 6710; in assay [1] (setting [7]) it was 7960. Further, the z-score in assay [2] (setting [8]) was -0.178 (inactive); in assay [2] (setting [9]), -0.0436; in assay [3], -0.59 (inactive).
For the molecule `CC(O)Cc1cn(C2CCN(c3ncnc4nc[nH]c34)CC2)nn1` (stereo not drawn), the fold change in assay [1] (setting [4]) is 0.957 (inactive); in assay [1] (setting [5]), 0.915. In addition, the cell count is 8270 in assay [1] (setting [6]) and 8650 in assay [1] (setting [7]). Also, the z-score in assay [2] (setting [8]) was -0.102 (inactive); in assay [2] (setting [9]), -1.64; in assay [3] it was -0.52 (inactive).
Turning to `O=C(NCCCc1ccccc1)NC1CCCCC1`, the results for the fold change in assay [1] (setting [4]) and in assay [1] (setting [5]) were 0.869 (inactive) and 0.557, respectively. The results for the cell count in assay [1] (setting [6]) and in assay [1] (setting [7]) were 8240 and 9480, respectively. For the same molecule, the z-score is -0.491 (inactive) in assay [2] (setting [8]), -0.675 in assay [2] (setting [9]) and 0.35 (inactive) in assay [3].
On to `CCn1cnc(NC(=O)N(C)CC2Cc3ccccc3O2)n1` (stereo not drawn), for which the fold change in assay [1] (setting [4]) is 0.971 (inactive); in assay [1] (setting [5]), 1.16. Also, the cell count in assay [1] (setting [6]) was 9520; in assay [1] (setting [7]), 9810. Moreover, the z-score in assay [2] (setting [8]) was -0.133 (inactive); in assay [2] (setting [9]), -0.0873; in assay [3] it was -0.62 (inactive).
With `CNc1ccnc(-c2cnn(CC(=O)Nc3cc(C)nn3C)c2)n1`, the values for the fold change in assay [1] (setting [4]) and in assay [1] (setting [5]) were 0.867 (inactive) and 1.09, respectively. Also, the cell count in assay [1] (setting [6]) worked out at 8660; in assay [1] (setting [7]) it was 9980. In addition, the z-score in assay [2] (setting [8]) was -0.389 (inactive); in assay [2] (setting [9]), -1.16; in assay [3], -0.515 (inactive).
Regarding `CN1CCN(Cc2cccc(-n3cccn3)c2)CC1CCO` (stereo not drawn), the fold change in assay [1] (setting [4]) is 0.861 (inactive); in assay [1] (setting [5]), 3.04. The values for the cell count in assay [1] (setting [6]) and in assay [1] (setting [7]) were 8640 and 10000, respectively. For the same molecule, the z-score is -0.56 (inactive) in assay [2] (setting [8]), -0.308 in assay [2] (setting [9]) and -0.58 (inactive) in assay [3].
In the case of `CCCn1ncc(-c2ccnc(NC3CC(C)(C)NC(C)(C)C3)n2)c1C`, the figures for the fold change in assay [1] (setting [4]) and in assay [1] (setting [5]) were 0.919 (inactive) and 0.965, respectively. Also, the cell count in assay [1] (setting [6]) came out at 8450; in assay [1] (setting [7]), 9200. Besides, the z-score in assay [2] (setting [8]) is 0.278 (inactive); in assay [2] (setting [9]) it was 0.593; in assay [3], 0.33 (inactive).
Turning to `Cc1nsc(NC(=O)NC2Cc3ccccc3C2)n1`, the values for the fold change in assay [1] (setting [4]) and in assay [1] (setting [5]) were 0.755 (inactive) and 2.05, respectively. Moreover, the cell count in assay [1] (setting [6]) was determined as 7330; in assay [1] (setting [7]), 9710. Also, the z-score was 0.128 (inactive) in assay [2] (setting [8]), -0.355 in assay [2] (setting [9]) and 2.51 (active) in assay [3].
Take `Cc1nn(C)c(C)c1-c1ccnc(N(C)Cc2cc(-c3ccccn3)no2)n1`: the results for the fold change in assay [1] (setting [4]) and in assay [1] (setting [5]) were 0.81 (inactive) and 1.13, respectively. The values for the cell count in assay [1] (setting [6]) and in assay [1] (setting [7]) were 6820 and 8420, respectively. Further, the z-score in assay [2] (setting [8]) was -0.553 (inactive); in assay [2] (setting [9]), 0.716; in assay [3], -0.45 (inactive).
In the case of `O=C(c1ccnc(Cl)c1)N1CCc2[nH]nc(C3CCC3)c2C1`, the figures for the fold change in assay [1] (setting [4]) and in assay [1] (setting [5]) were 0.923 (inactive) and 0.638, respectively. Moreover, the cell count was found to be 9170 in assay [1] (setting [6]) and 9930 in assay [1] (setting [7]). For the same molecule, the z-score is -0.36 (inactive) in assay [2] (setting [8]), 0.475 in assay [2] (setting [9]) and -0.4 (inactive) in assay [3].
Take `O=C(Nc1n[nH]c(Cc2ccccc2)n1)N1CCN(c2ncccn2)CC1`: the fold change in assay [1] (setting [4]) is 0.879 (inactive); in assay [1] (setting [5]) it was 0.976. In addition, the cell count in assay [1] (setting [6]) turned out to be 8590; in assay [1] (setting [7]) it was 9760. For the same molecule, the z-score in assay [2] (setting [8]) was -0.0698; in assay [2] (setting [9]), 4; in assay [3], 0.005 (inactive).
Regarding `CCn1ncc(NC(=O)Cn2ccc(-c3ncnn3C)n2)n1`, the fold change in assay [1] (setting [4]) was 0.85 (inactive); in assay [1] (setting [5]) it was 1.24. Besides, the cell count came out at 8780 in assay [1] (setting [6]) and 10300 in assay [1] (setting [7]). Moreover, the results for the z-score in assay [2] (setting [8]), in assay [2] (setting [9]) and in assay [3] were 0.204 (inactive), -0.374 and -0.5 (inactive), respectively.
On to `CCc1nc(NC(=O)N(C)Cc2cccc(-n3cccn3)c2)nn1C`, for which the fold change in assay [1] (setting [4]) is 0.843 (inactive); in assay [1] (setting [5]), 1.39. For the same molecule, the cell count in assay [1] (setting [6]) was 7990; in assay [1] (setting [7]), 9480. The results for the z-score in assay [2] (setting [8]), in assay [2] (setting [9]) and in assay [3] were 0.262 (inactive), -0.471 and -0.535 (inactive), respectively.
`C=CCNC(=O)c1cccnc1-c1ccc(OC)c2ncccc12`: the fold change was 0.914 (inactive) in assay [1] (setting [4]) and 1.9 in assay [1] (setting [5]). Further, the figures for the cell count in assay [1] (setting [6]) and in assay [1] (setting [7]) were 9130 and 9990, respectively. For the same molecule, the z-score in assay [2] (setting [8]) was -0.163 (inactive); in assay [2] (setting [9]) it was -0.219; in assay [3] it was -0.545 (inactive).
Turning to `CCn1cnc(NC(=O)N(C)Cc2cccc3ncccc23)n1`, the fold change in assay [1] (setting [4]) was 0.944 (inactive); in assay [1] (setting [5]) it was 1.82. For the same molecule, the cell count in assay [1] (setting [6]) worked out at 9300; in assay [1] (setting [7]), 9840. Moreover, the z-score was -0.163 (inactive) in assay [2] (setting [8]), -0.316 in assay [2] (setting [9]) and -0.465 (inactive) in assay [3].
Consider `CC(c1cccc(O)c1)N(C)C` (stereo not drawn), for which the fold change in assay [1] (setting [4]) is 0.895 (inactive); in assay [1] (setting [5]) it was 0.805. Further, the results for the cell count in assay [1] (setting [6]) and in assay [1] (setting [7]) were 8630 and 9640, respectively. The z-score in assay [2] (setting [8]) is -0.0784 (inactive); in assay [2] (setting [9]), -0.273; in assay [3], 0.205 (inactive).
Take `NC(=O)c1ccccc1-c1cccc2ccccc12`: the fold change in assay [1] (setting [4]) was 0.84 (inactive); in assay [1] (setting [5]), 1.62. For the same molecule, the figures for the cell count in assay [1] (setting [6]) and in assay [1] (setting [7]) were 7950 and 9470, respectively. Moreover, the z-score in assay [2] (setting [8]) was -0.37 (inactive); in assay [2] (setting [9]), 0.135; in assay [3], -0.38 (inactive).
On to `O=C(O)c1ccccc1C(=O)O`, for which the fold change in assay [1] (setting [4]) was 0.874 (inactive); in assay [1] (setting [5]), 0.755. For the same molecule, the cell count is 8620 in assay [1] (setting [6]) and 9850 in assay [1] (setting [7]). The z-score in assay [2] (setting [8]) is -0.0339 (inactive); in assay [2] (setting [9]), -0.338; in assay [3] it was 0.455 (inactive).
For the molecule `Cc1nsc(NC(=O)NC2CCc3ccccc3C2)n1` (stereo not drawn), the fold change in assay [1] (setting [4]) is 0.899 (inactive); in assay [1] (setting [5]), 1. Besides, the cell count in assay [1] (setting [6]) is 3190; in assay [1] (setting [7]), 3550. In addition, the values for the z-score in assay [2] (setting [8]), in assay [2] (setting [9]) and in assay [3] were -0.269 (inactive), -0.339 and 1.48 (inactive), respectively.
In the case of `O=S(=O)(O)CCCSc1nc2ccccc2s1`, the fold change in assay [1] (setting [4]) is 0.906 (inactive); in assay [1] (setting [5]), 0.489. Besides, the cell count in assay [1] (setting [6]) came out at 8800; in assay [1] (setting [7]), 9700. The results for the z-score in assay [2] (setting [8]), in assay [2] (setting [9]) and in assay [3] were -0.268 (inactive), -0.142 and 0.7 (inactive), respectively.
Take `COc1cccc2c(=O)n(C(C)Cn3cccn3)cnc12` (stereo not drawn): the fold change in assay [1] (setting [4]) was 0.936 (inactive); in assay [1] (setting [5]), 1.36. For the same molecule, the cell count in assay [1] (setting [6]) is 9030; in assay [1] (setting [7]), 9650. The z-score in assay [2] (setting [8]) is -0.113 (inactive); in assay [2] (setting [9]), -1.21; in assay [3], -0.305 (inactive).
`CCOc1ccccc1-c1ncnc2sc(C)c(C)c12`: the fold change in assay [1] (setting [4]) is 0.89 (inactive); in assay [1] (setting [5]), 1.57. In addition, the cell count in assay [1] (setting [6]) was found to be 6100; in assay [1] (setting [7]), 6860. Further, the z-score in assay [2] (setting [8]) is -0.535 (inactive); in assay [2] (setting [9]) it was 0.672; in assay [3] it was 0.07 (inactive).
On to `CC(=O)NCC(=O)N1CCN(Cc2ccc3c(c2)OCO3)C(=O)C1`, for which the fold change in assay [1] (setting [4]) was 0.905 (inactive); in assay [1] (setting [5]), 1.72. The cell count in assay [1] (setting [6]) was determined as 8860; in assay [1] (setting [7]), 9790. The z-score is 0.0526 (inactive) in assay [2] (setting [8]), -0.343 in assay [2] (setting [9]) and -0.565 (inactive) in assay [3].

The values are drawn from PubChem BioAssay.
